Source: PubChem BioAssay (NCATS)
Results filed as inconclusive are left out. The source made the active and inactive calls. The call rests on the fitted dose curve; in most records, active means well fitted curve in the direction sought with a large enough effect; inconclusive means small, poorly fitted or top-dose-only effect, or another doubt; inactive means no such curve, though single readings can be large; an effect the other way counts as inactive or inconclusive.

Experiments:
[1] = qHTS of pediatric cancer cell lines to identify multiple opportunities for drug repurposing: Primary screen for SJ-GBM2 cells (AID 1347091); conditions: SJ-GBM2 viability, CellTiter-Glo luminescence, 48 h; series mostly up to 46 µM
In short: (§1)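 Eight- or eleven-point concentration series, 48 h treatment at 37 degrees C in growth media; readout CellTiter-Glo luminescence. Potency and efficacy were taken from the concentration-response curves.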

[2] = qHTS of pediatric cancer cell lines to identify multiple opportunities for drug repurposing: Primary screen for A673 cells (AID 1347092); conditions: A673 Ewing sarcoma viability, CellTiter-Glo ATP luminescence, 48 h; series mostly up to 46 µM; further: nearly all actives have a fitted effect of over 45% in size
In short: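 48 h compound exposure, A673, 500-1,000 cells/well, 37 degrees C/5% CO2. MIPE: 11-point, 0.78 nM-46 µM; NPC: 8-point, 0.59 nM-46 µM (final). Readout CellTiter-Glo luminescence after 15 min RT.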

[3] = qHTS of pediatric cancer cell lines to identify multiple opportunities for drug repurposing: Primary screen for DAOY cells (AID 1347090); conditions: DAOY medulloblastoma viability, CellTiter-Glo luminescence, 48 h; series mostly up to 46 µM; further: nearly all actives have a fitted effect of over 55% in size
In short: as §1

[4] = qHTS of pediatric cancer cell lines to identify multiple opportunities for drug repurposing: Primary screen for SK-N-MC cells (AID 1347093); conditions: SK-N-MC viability, CellTiter-Glo luminescence, 48 h; series mostly up to 46 µM
In short: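 Metabolically active cells were quantified by ATP-dependent luminescence (CellTiter-Glo, 15 min at room temperature) following 48 h treatment. Cells had been plated at 500-1,000 per well and settled for 5 h beforehand.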

[5] = qHTS of pediatric cancer cell lines to identify multiple opportunities for drug repurposing: Primary screen for BT-37 cells (AID 1347094); conditions: BT-37 viability, CellTiter-Glo luminescence, 48 h; series mostly up to 57.3 µM
In short: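 Cells plated at 500-1,000/well in growth medium, compounds added after 5 h. MIPE tested at 11 points (from 0.78 nM), NPC at 8 points (from 0.59 nM). CellTiter-Glo luminescence after 48 h; concentration-response curves from primary screen.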
Potency means the concentration at half of the fitted maximal effect.

| SMILES | Potency [1] | Potency [2] | Potency [3] | Potency [4] | Potency [5] |
| --- | --- | --- | --- | --- | --- |
| CCN(CC)CCOc1ccc(/C(=C(\Cl)c2ccccc2)c2ccccc2)cc1 | 18.8 µM (active) | 21.1 µM (active) | – | – | – |
| CCCCCCCCCCCCCCCC[n+]1ccccc1 | – | 1.68 µM (active) | 16.8 µM (active) | 5.31 µM (active) | 15.5 µM (active) |
| O=[N+]([O-])c1nccn1CO[C@@H](CO)[C@H](O)CO | inactive | inactive | inactive | – | inactive |
| Nc1cccc2c(N)cccc12 | – | 24.3 µM (active) | inactive | 24.3 µM (active) | – |
| c1ccc2c(c1)CCc1ccccc1N2 | inactive | inactive | – | inactive | inactive |
| CC(=O)Oc1ccc(C2(c3ccc(OC(C)=O)cc3)Oc3ccccc3NC2=O)cc1 | – | 13.3 µM (active) | 13.3 µM (active) | – | – |
| Nc1c2ccccc2nc2ccccc12 | – | 6.68 µM (active) | 21.1 µM (active) | 11.9 µM (active) | 8.71 µM (active) |
| Nc1ccc2cc3ccc(N)cc3nc2c1 | – | 13.3 µM (active) | 26.6 µM (active) | – | 9.78 µM (active) |
| CC(=O)N(CC(O)CO)c1c(I)c(C(=O)NCCO)c(I)c(C(=O)NCC(O)CO)c1I (configuration not stated) | inactive | – | inactive | inactive | inactive |
| CC(C)(C)C1CCC(CC2=C(O)c3ccccc3C(=O)C2=O)CC1 (configuration not stated) | – | – | 3.35 µM (active) | 5.31 µM (active) | – |
| N#C/C(=C1/SC[C@@H](c2ccc(Cl)cc2Cl)S1)n1ccnc1 | – | – | – | 11.9 µM (active) | – |
| CCCCCCCCCCCCCC[N+](C)(C)C | 11.9 µM (active) | 2.11 µM (active) | 10.6 µM (active) | – | 15.5 µM (active) |
